Data reported in PubChem BioAssay (NCI).
Compounds without any hit were thinned out: in the full panel of roughly 83,000, 20% have a hit.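 96-well plates, one dose, 48 hours. Percent growth reported; active if below 10.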 The source made the active and inactive calls.

What was measured:
Test in all cases: NCI-60 one-dose screen, 48 h (100 = growth as untreated, 0 = no growth, -100 = all killed)
Details in all cases: 10 µM
SK-MEL-2 melanoma = test system: SK-MEL-2 melanoma
SN12C renal = test system: SN12C renal
UO-31 renal = test system: UO-31 renal
TK-10 renal = test system: TK-10 renal
ACHN renal = test system: ACHN renal
CAKI-1 renal = test system: CAKI-1 renal
A498 renal = test system: A498 renal
CCRF-CEM leukemia = test system: CCRF-CEM leukemia
MOLT-4 leukemia = test system: MOLT-4 leukemia
SR leukemia = test system: SR leukemia
RPMI-8226 leukemia = test system: RPMI-8226 leukemia
OVCAR-8 ovarian = test system: OVCAR-8 ovarian
OVCAR-5 ovarian = test system: OVCAR-5 ovarian
OVCAR-4 ovarian = test system: OVCAR-4 ovarian
SK-OV-3 ovarian = test system: SK-OV-3 ovarian
IGROV1 ovarian = test system: IGROV1 ovarian
OVCAR-3 ovarian = test system: OVCAR-3 ovarian
HS 578T breast = test system: HS 578T breast
NCI/ADR-RES ovarian = test system: NCI/ADR-RES ovarian

Measured: growth

COc1cc(CSc2nc3ccc(C)cc3c(=O)n2Cc2ccccc2)cc(OC)c1OC
inactive: SN12C renal 40% | UO-31 renal 32.1% | TK-10 renal 52.7% | ACHN renal 46.7% | CAKI-1 renal 28.8% | CCRF-CEM leukemia 23.6% | MOLT-4 leukemia 30.8% | SR leukemia 18% | RPMI-8226 leukemia 54.1% | OVCAR-8 ovarian 35.2% | OVCAR-5 ovarian 45.4% | OVCAR-4 ovarian 53.1% | SK-OV-3 ovarian 23.9% | IGROV1 ovarian 24.3% | HS 578T breast 20.7% | NCI/ADR-RES ovarian 12.7%
active: SK-MEL-2 melanoma 1.08% | A498 renal 7.01% | OVCAR-3 ovarian -22.7%

CC(C)OCc1cc(CN2CCN(c3cccc(Cl)c3)CC2)c(O)c2ncccc12
inactive: ACHN renal 10.1% | OVCAR-5 ovarian 38.3% | OVCAR-4 ovarian 15.7% | SK-OV-3 ovarian 13.7%
active: SK-MEL-2 melanoma -59.1% | SN12C renal -4.06% | UO-31 renal -6.8% | TK-10 renal 5.04% | CAKI-1 renal -49.9% | A498 renal -62.7% | CCRF-CEM leukemia -13.4% | MOLT-4 leukemia -48.6% | SR leukemia -30.6% | RPMI-8226 leukemia -25% | OVCAR-8 ovarian -15.2% | IGROV1 ovarian 8.86% | OVCAR-3 ovarian 2.88% | HS 578T breast -0.795% | NCI/ADR-RES ovarian -27.3%

Cc1cc(OI)c(C(C)C)cc1-c1cc(C(C)C)c(OI)cc1C
inactive: SK-MEL-2 melanoma 80.7% | SN12C renal 101% | UO-31 renal 83.5% | TK-10 renal 97.3% | ACHN renal 96% | CAKI-1 renal 95.1% | A498 renal 85.4% | CCRF-CEM leukemia 98.3% | MOLT-4 leukemia 86.8% | SR leukemia 84.8% | RPMI-8226 leukemia 103% | OVCAR-8 ovarian 104% | OVCAR-5 ovarian 94.4% | OVCAR-4 ovarian 109% | SK-OV-3 ovarian 92.4% | IGROV1 ovarian 98% | HS 578T breast 109% | NCI/ADR-RES ovarian 102%

CC(C)C[C@H](NC(=O)CCn1ccc2ccccc2c1=O)B(O)O
inactive: SK-MEL-2 melanoma 63.8% | SN12C renal 63.7% | UO-31 renal 57.3% | TK-10 renal 12.8% | ACHN renal 28.6% | CAKI-1 renal 45.6% | CCRF-CEM leukemia 12% | RPMI-8226 leukemia 10.4% | OVCAR-8 ovarian 72.4% | OVCAR-5 ovarian 65.6% | OVCAR-4 ovarian 85.9% | SK-OV-3 ovarian 77.8% | IGROV1 ovarian 93.6% | OVCAR-3 ovarian 28.8% | HS 578T breast 63.3% | NCI/ADR-RES ovarian 87.9%
active: A498 renal 7.69% | MOLT-4 leukemia 5.52% | SR leukemia 8.08%

Cc1ccc(/C(CS(=O)(=O)c2ccc(C)cc2)=N\O)cc1
inactive: SK-MEL-2 melanoma 104% | SN12C renal 89.3% | UO-31 renal 93% | TK-10 renal 82.7% | ACHN renal 91.7% | CAKI-1 renal 92.4% | A498 renal 92.2% | CCRF-CEM leukemia 86.7% | MOLT-4 leukemia 102% | SR leukemia 83.7% | RPMI-8226 leukemia 96.6% | OVCAR-8 ovarian 97.2% | OVCAR-5 ovarian 90.9% | OVCAR-4 ovarian 96.1% | SK-OV-3 ovarian 112% | IGROV1 ovarian 102% | OVCAR-3 ovarian 118% | HS 578T breast 113% | NCI/ADR-RES ovarian 106%

CC(C)C[C@H](NC(=O)Cn1ccc2ccccc2c1=O)B(O)O
inactive: SK-MEL-2 melanoma 63.5% | SN12C renal 75.8% | UO-31 renal 50.6% | TK-10 renal 11.7% | ACHN renal 29.1% | CAKI-1 renal 40.6% | A498 renal 30.1% | CCRF-CEM leukemia 15.2% | RPMI-8226 leukemia 11.9% | OVCAR-8 ovarian 88.2% | OVCAR-5 ovarian 76.9% | OVCAR-4 ovarian 93.3% | SK-OV-3 ovarian 96.7% | IGROV1 ovarian 107% | OVCAR-3 ovarian 42.3% | HS 578T breast 90% | NCI/ADR-RES ovarian 103%
active: MOLT-4 leukemia 9.94% | SR leukemia 9.81%

COc1ccc(-c2nnc(COc3ccc(NC(=O)Nc4cccc(C(F)(F)F)c4)cc3F)o2)cc1
active: SR leukemia 3.93%
inactive: SK-MEL-2 melanoma 36.8% | SN12C renal 48.7% | UO-31 renal 57.2% | TK-10 renal 75.3% | ACHN renal 27.3% | CAKI-1 renal 50.6% | A498 renal 27.3% | CCRF-CEM leukemia 47.7% | MOLT-4 leukemia 33.8% | RPMI-8226 leukemia 33.6% | OVCAR-8 ovarian 49.1% | OVCAR-5 ovarian 82.5% | OVCAR-4 ovarian 61.4% | SK-OV-3 ovarian 103% | IGROV1 ovarian 68.8% | OVCAR-3 ovarian 56.9% | NCI/ADR-RES ovarian 54.8%

Cc1nn2c(/C=C3/C(=O)Nc4ccc(Cl)cc43)c(-c3ccccc3)nc2s1
active: TK-10 renal 6.61% | SR leukemia -12.7% | OVCAR-4 ovarian -52.3% | SK-OV-3 ovarian -0.11% | IGROV1 ovarian 3.8% | OVCAR-3 ovarian 9.92% | HS 578T breast -6.37%
inactive: SK-MEL-2 melanoma 32.7% | SN12C renal 52.7% | UO-31 renal 29.6% | ACHN renal 30.1% | CAKI-1 renal 53.4% | A498 renal 43.8% | CCRF-CEM leukemia 50.7% | MOLT-4 leukemia 57.2% | RPMI-8226 leukemia 23.7% | OVCAR-8 ovarian 14.6% | OVCAR-5 ovarian 73.6% | NCI/ADR-RES ovarian 38.3%

NS(=O)(=O)c1ccc(N2N=C(c3ccc(-c4ccccc4)cc3)CC2c2ccc(Cl)cc2)cc1 (stereo not given)
inactive: SK-MEL-2 melanoma 95.5% | SN12C renal 67.4% | UO-31 renal 72.1% | TK-10 renal 112% | ACHN renal 80.4% | CAKI-1 renal 78.7% | A498 renal 87.4% | CCRF-CEM leukemia 74.4% | MOLT-4 leukemia 70.6% | SR leukemia 73.5% | RPMI-8226 leukemia 63.4% | OVCAR-8 ovarian 78% | OVCAR-5 ovarian 95% | OVCAR-4 ovarian 76.1% | SK-OV-3 ovarian 95% | IGROV1 ovarian 88.1% | HS 578T breast 88.6% | NCI/ADR-RES ovarian 84.5%

CCCc1c(CC)c(=N)c2ccccc2n1C
active: CCRF-CEM leukemia 9.26% | MOLT-4 leukemia 0.122% | SR leukemia -27.5% | RPMI-8226 leukemia -17%
inactive: SK-MEL-2 melanoma 37.3% | SN12C renal 72.5% | UO-31 renal 38.3% | TK-10 renal 74.4% | ACHN renal 65.8% | CAKI-1 renal 39.8% | A498 renal 42.4% | OVCAR-8 ovarian 76.1% | OVCAR-5 ovarian 100% | OVCAR-4 ovarian 79.7% | SK-OV-3 ovarian 91.3% | IGROV1 ovarian 82.8% | HS 578T breast 76.5% | NCI/ADR-RES ovarian 78.6%

COc1cc(C2C=C(c3ccc(Cl)cc3)N=C3SC(C)=CN32)cc(OC)c1OC (stereo not given)
active: SR leukemia 9.45%
inactive: SK-MEL-2 melanoma 102% | SN12C renal 90.6% | UO-31 renal 79.3% | TK-10 renal 71% | ACHN renal 105% | CAKI-1 renal 88.7% | A498 renal 86.1% | CCRF-CEM leukemia 89.2% | MOLT-4 leukemia 80.2% | RPMI-8226 leukemia 47.5% | OVCAR-8 ovarian 93.6% | OVCAR-5 ovarian 85.2% | OVCAR-4 ovarian 77.4% | SK-OV-3 ovarian 118% | IGROV1 ovarian 96.6% | HS 578T breast 101% | NCI/ADR-RES ovarian 97.6%

Cc1ccc(-n2nnc3c(sc4ccccc43)c2=O)cc1
active: UO-31 renal 9.98% | OVCAR-4 ovarian -23.6% | SK-OV-3 ovarian 9.88%
inactive: SK-MEL-2 melanoma 83% | SN12C renal 76.7% | TK-10 renal 56.7% | ACHN renal 15.2% | CAKI-1 renal 48.7% | A498 renal 102% | CCRF-CEM leukemia 76.3% | MOLT-4 leukemia 90.6% | SR leukemia 75.1% | RPMI-8226 leukemia 46.1% | OVCAR-8 ovarian 50% | OVCAR-5 ovarian 90.3% | IGROV1 ovarian 23.5% | HS 578T breast 23% | NCI/ADR-RES ovarian 53.7%

COc1cccc(-c2nnc(COc3ccc(-c4nc5ccccc5[nH]4)cc3OC)o2)c1
inactive: SK-MEL-2 melanoma 99.3% | SN12C renal 85.9% | UO-31 renal 87.9% | TK-10 renal 132% | ACHN renal 103% | CAKI-1 renal 98.7% | A498 renal 71.8% | CCRF-CEM leukemia 44.9% | MOLT-4 leukemia 71.5% | RPMI-8226 leukemia 51% | OVCAR-8 ovarian 67.3% | OVCAR-5 ovarian 119% | OVCAR-4 ovarian 103% | SK-OV-3 ovarian 107% | IGROV1 ovarian 101% | HS 578T breast 102% | NCI/ADR-RES ovarian 89%
active: SR leukemia 7.26%

C=CCOc1ccc2c(c1)CC[C@@H]1[C@@H]2CC[C@]2(C)C(=O)/C(=N/O)C[C@@H]12
inactive: SK-MEL-2 melanoma 54.6% | SN12C renal 39.3% | UO-31 renal 27.6% | ACHN renal 30.4% | CAKI-1 renal 10.7% | A498 renal 50.2% | RPMI-8226 leukemia 20.2% | OVCAR-8 ovarian 70.5% | OVCAR-5 ovarian 44.7% | SK-OV-3 ovarian 81.8% | OVCAR-3 ovarian 75.6% | HS 578T breast 35.4% | NCI/ADR-RES ovarian 57.6%
active: TK-10 renal 9.46% | CCRF-CEM leukemia 6.37% | MOLT-4 leukemia -31.7% | SR leukemia 7.72% | OVCAR-4 ovarian 8.34% | IGROV1 ovarian 0.671%

COc1cc(OC)cc(N2CCN(C(=O)Nc3nc4cc(F)ccc4nc3OC)CC2)c1
active: A498 renal -8.09% | MOLT-4 leukemia 8.4% | SR leukemia 8.23% | OVCAR-3 ovarian -11.8% | NCI/ADR-RES ovarian -2.42%
inactive: SK-MEL-2 melanoma 42.1% | SN12C renal 29.6% | UO-31 renal 34.5% | TK-10 renal 47.5% | ACHN renal 30.2% | CAKI-1 renal 29.7% | CCRF-CEM leukemia 14.7% | RPMI-8226 leukemia 22.7% | OVCAR-8 ovarian 12.7% | OVCAR-5 ovarian 49% | OVCAR-4 ovarian 44% | SK-OV-3 ovarian 14.4% | IGROV1 ovarian 17.6%

COc1cc(-c2cc(-c3cc(OC)c(OC)c(OC)c3)nc3nc(N)[nH]c(=O)c23)ccc1Oc1ccnc2cc(Cl)ccc12
active: SR leukemia 5.24%
inactive: SK-MEL-2 melanoma 29.2% | SN12C renal 31.3% | UO-31 renal 46.3% | TK-10 renal 92.9% | ACHN renal 48.4% | CAKI-1 renal 38.7% | A498 renal 84.9% | CCRF-CEM leukemia 18.2% | MOLT-4 leukemia 17.7% | RPMI-8226 leukemia 19.7% | OVCAR-8 ovarian 42.1% | OVCAR-5 ovarian 103% | OVCAR-4 ovarian 39% | SK-OV-3 ovarian 26.2% | IGROV1 ovarian 52.8% | HS 578T breast 36.3% | NCI/ADR-RES ovarian 21.8%
